High-throughput results: PubChem, several laboratories
MsrA inh – inhibitors of bovine MsrA. purified bovine MsrA, absorbance read-out. inhibition, % at 15.5 µM. hit rate 0.75% among 360,000. AID 651718; in the data active means inhibition above about 4.5%;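 further: 0% = vehicle wells with enzyme and 100% = reference inhibitor wells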
MsrA act – activators of bovine methionine sulfoxide reductase A; purified bovine MsrA, absorbance read-out; activation, % at 10.6 µM; hit rate 0.3% among 360,000; in the data active means activation above about 7.5%;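 further: 0% = vehicle and 100% = reference activator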
SMARCA2 act – SMARCA2 function activation, primary screen; MG213 cells, MMTV-luciferase reporter, dexamethasone, overnight; activation, % at 9.1 µM; hit rate 1% among 370,000; AID 652017; in the data active means activation above about 7.8%;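 further: 0% = vehicle wells and 100% = reference activator wells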
ABCB6 inh 2 – human ABCB6 transporter inhibition. Q9NP58. fluorescence ratio to DMSO, % at 10 µM. hit rate 0.19% among 360,000. K562-ABCB6 porphyrin accumulation, flow cytometry, 1 h; stronger effect = lower value;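 active means fluorescence ratio to DMSO below 75%, the collection mean minus 3 SD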;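 further: signal is porphyrin accumulated inside mitochondria; 100% equals median channel fluorescence of DMSO control wells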
Target sequence (Q9NP58 whole entry, looked up): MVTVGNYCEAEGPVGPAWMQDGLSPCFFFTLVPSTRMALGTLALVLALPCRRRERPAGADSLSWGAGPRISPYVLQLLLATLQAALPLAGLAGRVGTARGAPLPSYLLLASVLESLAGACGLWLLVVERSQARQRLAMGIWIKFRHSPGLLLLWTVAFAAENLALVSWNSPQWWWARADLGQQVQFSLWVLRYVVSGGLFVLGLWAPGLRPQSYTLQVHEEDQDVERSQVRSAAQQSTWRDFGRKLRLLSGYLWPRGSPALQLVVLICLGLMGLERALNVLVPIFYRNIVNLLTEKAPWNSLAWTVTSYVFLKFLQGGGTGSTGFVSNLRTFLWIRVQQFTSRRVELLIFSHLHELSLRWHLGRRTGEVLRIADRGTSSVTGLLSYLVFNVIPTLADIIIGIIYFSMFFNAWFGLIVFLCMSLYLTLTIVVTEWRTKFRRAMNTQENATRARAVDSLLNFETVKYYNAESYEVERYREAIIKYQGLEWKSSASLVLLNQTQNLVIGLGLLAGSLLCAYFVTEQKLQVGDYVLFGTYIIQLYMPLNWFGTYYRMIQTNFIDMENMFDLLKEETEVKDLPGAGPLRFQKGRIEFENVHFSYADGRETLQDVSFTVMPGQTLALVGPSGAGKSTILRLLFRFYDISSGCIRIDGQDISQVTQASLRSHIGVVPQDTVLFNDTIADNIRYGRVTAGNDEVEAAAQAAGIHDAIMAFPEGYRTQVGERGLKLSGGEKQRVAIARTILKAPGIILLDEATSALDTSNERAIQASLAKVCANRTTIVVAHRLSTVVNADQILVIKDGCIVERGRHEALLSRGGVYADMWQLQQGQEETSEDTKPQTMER
MsrA act confirm – bovine methionine sulfoxide reductase A activation confirmed. activation, % at 10.6 µM. purified bovine MsrA, absorbance read-out. shares compounds with MsrA act. hit rate 12% among 1,000; in the data active means activation above about 4%;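 further: enzyme coupled to thioredoxin and thioredoxin reductase with NADPH; 0% = vehicle wells and 100% = reference activator wells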
Active calls of the source: *; / = no result given. An excerpt weighted towards active compounds, which were near 2.1% of everything screened.

SMILES | MsrA inh | MsrA act | SMARCA2 act | ABCB6 inh 2 | MsrA act confirm
CCc1cc(C(=O)Cc2ccc(F)cc2)c(O)cc1O | 3.1 | -4.5 | -5.6 | 95.0 | /
CCCc1cc(C(=O)Cc2ccc(F)cc2)c(O)cc1O | 1.4 | 21.5* | -1.4 | 96.0 | -1.7
COc1ccc(-c2noc(N3CCC(C(=O)NCCCN4CCCC(C)C4)CC3)n2)cc1 (centres undefined) | -0.7 | 8.7* | 1.9 | 96.0 | 0.2
O=C(CN1C(=O)NC(Cc2c[nH]c3ccccc23)C1=O)Nc1ccc(F)cc1F (centres undefined) | 0.2 | -6.8 | -3.1 | 96.0 | /
CN1CCN(C(c2ccccn2)c2cc(Cl)c3cccnc3c2O)CC1 (centres undefined) | 1.8 | 18.0* | -1.9 | 103.0 | -2.0
O=C(O)[C@@H]1Cc2ccccc2N1 | 0.9 | 8.2* | -3.4 | 198.0 | -2.2
O=c1[nH]c(CN2CCN(CCO)CC2)nc2ccccc12 | 1.3 | 8.9* | -1.7 | 96.0 | 0.0
O=C(NCSc1ccnc(SCNC(=O)c2ccc(F)cc2)n1)c1ccc(F)cc1 | 1.3 | 8.5* | -2.3 | 101.0 | 2.4
CN(Cc1ccccc1)C(=O)c1csc([C@@H]2O[C@H](CO)[C@H](O)[C@H](O)[C@H]2O)n1 | -0.4 | 13.5* | -1.7 | 99.0 | -0.9
O=C(NCCN1CCOCC1)c1ccc(F)cc1 | 0.5 | -5.1 | 1.6 | 96.0 | /
Cc1ccc(Nc2nc(N)c([N+](=O)[O-])c(NCCO)n2)cc1 | 0.0 | -0.2 | -0.4 | 96.0 | /
Cc1cccc(C(=O)Nc2nc3ncccn3c2-c2ccc(F)cc2)c1 | / | / | -0.9 | / | /
Cc1ccc(-c2noc(COc3ccccc3C)n2)cc1 | 1.3 | 8.1* | 2.2 | 102.0 | -2.8
Cc1cccc(C)c1-n1nnnc1C(c1ccnc2ccccc12)N(CCN(C)C)Cc1ccccc1 (centres undefined) | 1.4 | 0.1 | -3.7 | 97.0 | /
Cc1oc(CC(C)C)cc1C(=O)Nc1cccc2ccccc12 | -0.2 | 7.8* | -1.5 | 103.0 | 0.1
O=S(=O)(NC1=NCCCCC1)c1ccc2ccccc2c1 | -1.2 | 9.0* | -1.7 | 100.0 | -0.5
CCOc1ccc(-n2c(SCC(=O)Nc3ccc(S(=O)(=O)Nc4cc(C)nc(C)n4)cc3)nnc2-c2ccc(OC)cc2)cc1 | / | / | -6.6 | / | /
CC(C)(C)c1ccc(OCCC(=O)NCC(c2cccs2)N2CCOCC2)cc1 (centres undefined) | -1.4 | 13.5* | 0.1 | 100.0 | 0.7
CCOC(=O)c1cnc2nc(COc3ccccc3)[nH]n2c1=O | -1.2 | 11.8* | -3.1 | 90.0 | -2.9
O=C(Nc1ccc2c(c1)OCCO2)C(c1cc2ccccc2o1)N1CCN(C/C=C/c2ccccc2)CC1 (centres undefined) | -0.5 | 15.7* | -7.0 | 103.0 | -1.5
COC(=O)Cn1cc(C(=O)c2ccco2)c2ccccc21 | 3.7 | -4.5 | -2.4 | 102.0 | /
CCOC(=O)[C@@H]1CSCCS(=O)(=O)N1C(=O)[C@H](Cc1ccccc1)NC(=O)OC(C)(C)C | -0.8 | / | 0.1 | / | /
Cn1cc(C(=O)Nc2ccc(F)c(Cl)c2)cn1 | -0.2 | -0.4 | 3.0 | 96.0 | /
O=C(COC(=O)c1cc(S(=O)(=O)NCc2ccccc2)ccc1O)NCc1ccccc1 | 3.7 | -3.7 | -4.4 | 99.0 | /
Nn1c(SCC(=O)NC2CCCc3ccccc32)nnc1-c1cccs1 (centres undefined) | 1.0 | 8.7* | -1.2 | 97.0 | 0.3
SMILES | MsrA inh | MsrA act | SMARCA2 act | ABCB6 inh 2 | MsrA act confirm
Cc1ccc(Cn2cc(CN(C3CC3)S(=O)(=O)c3ccccc3Br)nn2)cc1 | / | / | -3.2 | / | /
COc1ccc(-c2noc(N3CCC(C(=O)NCCCN4CCCCC4)CC3)n2)cc1 | -0.6 | 0.7 | -1.7 | 103.0 | /
CC1CS(=O)(=O)CCN1N=Cc1ccc([N+](=O)[O-])o1 (centres undefined) | 0.3 | 10.3* | 2.0 | 100.0 | -1.7
O=C(COc1ccccc1Cl)c1ccc2c(c1)CCCC2 | -1.5 | 8.3* | 5.2 | 102.0 | -2.5
COc1ccc(NS(=O)(=O)c2cc(C)ccc2NC(=O)c2cc(C)oc2C)cc1 | -0.7 | 9.3* | -2.6 | 102.0 | -0.7
CCCn1c(=O)c2ccccc2n2c(SCC(=O)c3ccccc3)nnc12 | -0.1 | 12.3* | 0.8 | 99.0 | -3.3
c1csc(CNc2ccn3nc(-c4ccc(OCCN5CCOCC5)cc4)cc3n2)c1 | -0.2 | -1.9 | -0.3 | 106.0 | /
Cc1nn(CC(=O)N2c3ccccc3NC(=O)C2(C)C)c(C)c1[N+](=O)[O-] | 0.2 | -0.6 | -5.5 | 185.0 | /
C(=Nc1ccc(N2CCOCC2)cc1)c1c[nH]c2ccccc12 | 0.2 | 11.6* | 3.5 | 97.0 | 0.0
O=C(Cn1nc(-c2ccccc2)ccc1=O)NCCc1ccc(F)cc1 | / | / | -3.4 | / | /
O=c1ccsn1Cc1ccccc1 | 0.7 | 17.8* | 1.8 | 107.0 | 5.6*
Cc1nnc(Sc2c(N)n(C)c(=O)[nH]c2=O)s1 | -1.4 | 11.5* | 0.1 | 103.0 | -1.5
C1CCCC(NC2=NCCO2)CCC1 | / | 9.5* | / | 99.0 | -0.1
COc1ccc(NC(=O)c2cc3ccccc3o2)cn1 | 0.5 | -3.5 | 6.0 | 97.0 | /
CCN(CCCNC(=O)CCn1c(=S)[nH]c2cc3c(cc2c1=O)OCO3)c1cccc(C)c1 | 0.3 | 8.1* | -1.3 | 105.0 | -1.7
O=C1C(=O)c2c(ccc3ccccc23)-c2ccccc21 | -0.4 | 11.6* | -1.5 | 102.0 | 8.2*
COCCn1nnnc1CN1CCN(c2cccc(C(F)(F)F)c2)CC1 | -1.0 | 8.4* | 0.4 | 99.0 | 1.2
O=C(NCC1CCCCC1)c1cccc([N+](=O)[O-])c1 | -0.2 | 0.2 | -2.2 | 95.0 | /
Cn1cc(/C=C(\NC(=O)c2ccccc2)C(=O)NCCN2CCOCC2)c2ccccc21 | 4.5 | -14.9 | -1.8 | 104.0 | /
CCOc1ccc(N2CC(C(=O)NCCCN3CCOCC3)CC2=O)cc1 (centres undefined) | 0.2 | 9.1* | -0.3 | 102.0 | -2.1
COc1cc(NC(=O)c2cc(OC)c(OC)c(OC)c2)c(OC)cc1NC(=O)CN1CCCCC1 | 0.7 | 8.4* | -1.1 | 101.0 | -0.5
Cc1c[nH]c2cccc(-c3ccc(Cl)cc3Cl)c12 | / | / | 2.7 | / | /
O=C(NCc1ccccc1F)C1CCC(CNS(=O)(=O)c2cccc3cccnc23)CC1 (centres undefined) | / | / | -1.8 | / | /
OCCCCCCNc1ccc(CCO)cc1 | -0.6 | 8.6* | -2.1 | 97.0 | 0.1
COc1ccccc1C(=O)Nc1cc(C)on1 | 0.5 | -2.6 | 5.8 | 97.0 | /
CC(C)(C)N1Cc2nnn(CC3CCCCC3)c2-c2ccccc2S1(=O)=O | / | / | 1.7 | / | /
COC(=O)C1CN(Cc2cn(CCOC(C)=O)nn2)CCS(=O)(=O)N1Cc1ccccc1 (centres undefined) | / | / | -1.4 | / | /
O=C(COC(=O)Cc1ccccc1F)Nc1ccc2c(c1)OCCO2 | -0.7 | 11.4* | 0.6 | 94.0 | -1.9
